Hits are enriched below; roughly 9.4% of the tested compounds scored in any of these assays.
ELG1 genotox = induces genotoxicity in HEK293T cells with luciferase-tagged ELG1; HEK293T ELG1-luciferase reporter, luminescence, 16 h; Potency, µM (titrated, usually from 46 µM), inactives show at the highest dose activity change, positive = activation, usual class: activators; 330,000 compounds, 1.3% hits; also: % of control where 0% means no effect; nearly all actives have a fitted effect of over 60% in size
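DMSO vehicle served as control against compound-treated ELG1-luciferase HEK293T cells; exposure lasted 16 hr at 37 °C and 5% CO2, followed by ONE-Glo luminescence detection after 30 min.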
Rab9 promoter act = activators of Rab9 promoter; Huh7 Rab9 promoter-luciferase reporter, luminescence, 24 h; Potency, µM (series often up to 9.22 µM), without a hit: top-dose activation, negative = inhibition, actives largely listed as activators; 320,000 compounds, 2.8% hits; also: % of control where 0% means no effect; nearly all actives have a fitted effect of over 60% in size
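Stable Rab9-luc Huh7, 1500 cells/well, 2 h settle; cmpd in DMSO, 24 h, 37 °C/5% CO2; luciferase reagent 10 min RT; luminescence.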
SMN2 splice enh = enhancers of SMN2 splice variant expression; 210,000 compounds, 2.8% hits; Potency, µM (highest dose often 46.1 µM), without a hit: top-dose activity change, positive = activation, hits mostly activators; HEK293 SMN2-luciferase splicing reporter, luminescence, 30-36 h; also: % of control where 0% means no effect; nearly all actives have a fitted effect of over 55% in size
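HEK293 cells carry an SMN2 […]–luciferase reporter in which exon 7 inclusion puts luciferase in frame. Cells were plated 10-12 h before compound addition, then incubated 30-36 h at 37C. ONE-Glo luminescence was read; sodium butyrate at 4.5 mM final served as control.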
FLuc modulator = counter-screen for miR-21 project: firefly luciferase inhibitors or activators; purified FLuc, Km substrates, luminescence inhibition; Potency, µM (top dose mostly 57.5 µM), for the others: top-dose activity change, negative = inhibition, hits mostly inhibitors; 360,000 compounds, 6.9% hits; AID 588342;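 also: plate controls were vehicle for no effect and reference inhibitor for full effect; nearly all actives have a fitted effect of over 55% in size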
Target sequence (P08659 whole entry, looked up): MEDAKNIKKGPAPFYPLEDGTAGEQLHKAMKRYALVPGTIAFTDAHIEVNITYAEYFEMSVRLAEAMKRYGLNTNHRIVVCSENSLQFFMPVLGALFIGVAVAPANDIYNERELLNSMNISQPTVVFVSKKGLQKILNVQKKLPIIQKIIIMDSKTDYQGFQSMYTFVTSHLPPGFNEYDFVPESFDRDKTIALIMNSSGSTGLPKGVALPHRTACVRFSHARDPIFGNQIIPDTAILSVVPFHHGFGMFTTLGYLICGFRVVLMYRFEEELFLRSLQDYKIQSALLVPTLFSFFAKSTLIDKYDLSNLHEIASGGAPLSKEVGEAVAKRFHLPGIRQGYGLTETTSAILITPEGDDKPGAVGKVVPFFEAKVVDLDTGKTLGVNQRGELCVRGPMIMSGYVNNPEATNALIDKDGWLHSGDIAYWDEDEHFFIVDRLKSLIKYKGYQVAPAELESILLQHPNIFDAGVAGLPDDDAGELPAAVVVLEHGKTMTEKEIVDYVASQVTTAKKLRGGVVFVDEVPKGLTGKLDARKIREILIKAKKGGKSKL
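Purified P. pyralis luciferase, 10 nM final, with Km-level 10 uM D-luciferin and 10 uM ATP in 50 mM Tris acetate pH 7.5, 10 mM Mg acetate, 0.01% Tween-20, 0.05% BSA; 6-point qHTS titration about 60 µM downward; luminescence read.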
NPC1 promoter act = activates the NPC1 promoter | Huh7 NPC1 promoter luciferase reporter, 24 h | Potency, µM (highest dose often 9.22 µM), for inactives: at the top dose activation, usual class: activators | 320,000 compounds, 2.4% hits | AID 485313; also: % of control where 0% means no effect; nearly all actives have a fitted effect of over 60% in size
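Cells: Huh7 expressing luciferase under the NPC1 promoter, 1500/well. Seeded 2 h, compound added, incubated 24 h at 37 °C. Luciferase reagent, 10 min ambient, then luminescence.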
ELG1 DNA repair = ELG1-dependent DNA repair inhibition | HEK293T ELG1-luciferase reporter, luminescence, 16 h; DNA damage induced by 5-fluorouridine | Potency, µM (top dose mostly 46.1 µM), for the others: top-dose activity change, negative = inhibition, usual class: inhibitors | 330,000 compounds, 2.3% hits; also: % is scaled to controls: 0 for no effect and ±100 for the full control effect; nearly all actives have a fitted effect of over 55% in size
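Quantitative HTS, concentration-response format. 2,000 cells/well co-treated with 5-fluorouridine and compound, 16 hr in 5% CO2 at 37 °C; ONE-Glo luminescence read after 30 min.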
* marks the source's active call; other numbers are inactive results; u = inconclusive; x = not tested or not shown; ! = a repeat was not active; [ ] = remark or other dose. Calls follow the shape of the dose curve; as a rule, active = well fitted curve in the direction sought with a large enough effect; inconclusive = small, poorly fitted or top-dose-only effect, or another doubt; inactive = no such curve, though single readings can be large; an effect the other way counts as inactive or inconclusive. Potency is read from the fitted curve at half-maximal effect.

SMILES | ELG1 genotox | Rab9 promoter act | SMN2 splice enh | FLuc modulator | NPC1 promoter act | ELG1 DNA repair
COc1ccc(NC(=O)/C(C#N)=C\c2ccc(-c3cc(C(=O)O)ccc3C)o2)cc1 | -3% | -5% | x | 19µM* | -3% | -1%
O=C(NCCN1CCOCC1)c1ccc(NS(=O)(=O)c2ccccc2)cc1 | -1% | -2% | x | 1% | -2% | 8%
CCOC(=O)Nc1ccc(Oc2ccccc2)cc1 | 18µM* | u | 7% | 13µM* | u | u
COc1ccc(NC(=O)CSc2c3c(nc4ccc(Cl)cc24)CCCC3)cc1Cl | x | x | -4% | -3% | x | x
NC1=NCC2c3ccccc3Cc3ccccc3N12 (configuration not stated) | x | -2%[46.1 µM] | x | x | 7%[46.1 µM] | x
O=C(O)c1ccc(NS(=O)(=O)Cc2ccccc2)cc1 | x | x | -3%[9.22 µM] | x | x | x
O=C(Nc1cc(Br)c(O)c(Br)c1)c1cccc(NC(=O)c2ccco2)c1 | -9% | 1% | x | 11µM* | -2% | -19%
Cc1ccc(-c2cc(C(=O)N3CCC(C)CC3)c3ccccc3n2)cc1 | -5% | 7% | x | 4.3µM* | 3% | u
OC1(C(F)(F)F)CC(c2ccc3ccccc3c2)=NO1 (configuration not stated) | u | -2% | x | 19µM* | 3% | 0%
CCOC(=O)N1CCN(CC(=O)Nc2nc3ccc(OC)cc3s2)CC1 | -4% | 2% | x | -10% | -1% | 15µM*
Cc1cccc(-c2c3c(=O)n(C)c(=O)n(C)c3c3cnc4ccccc4n23)c1 | x | x | 9% | 4% | x | x
O=c1oc2ccccc2c(O)c1/C=C1\C=Nc2ccccc21 | -2% | -3% | -13% | 27µM* | 13% | -4%
Cc1cccc(C)c1NC(=O)c1cc(S(=O)(=O)N2CCc3ccccc3C2)ccc1F | x | x | x | -6% | x | x
COc1ccccc1OC(=O)c1cc2ccccc2oc1=O | 7% | -2% | x | -18% | -2% | 7%
Cc1ccc(CN2C(=O)N(c3ccc(F)cc3)C(=O)C2CC(=O)Nc2ccc(Cl)cc2)cc1 (configuration not stated) | x | x | -8% | -1% | x | x
O=C(O)Cc1csc(Nc2cccc(Cl)c2)n1 | 3% | 2% | 12% | -6% | -3% | u
Cc1cc(=O)[nH]c(N/N=C/c2cccs2)n1 | 8% | 12% | 6% | 17µM* | 12% | u
Cc1ccc(C2=NN=C(NC(=O)CSc3nncn3C)SC2)cc1 | u | 1.4µM* | 8.9µM* | 2.4µM* | 2.2µM* | u
CCc1ccc2nc(N3CCC(C(=O)NCCC(C)C)CC3)sc2c1 | x | x | -7% | 1.9µM* | x | x
CCOC(=O)c1cc2c(ccc3ccccc32)oc1=O | 5% | -5% | x | u | -1% | 9%
COc1ccc(CC(=O)Nc2cccc(-c3csc(C)n3)c2)cc1 | -1% | -3% | 10% | u | -1% | u
COc1ccc(-c2cc(C(F)(F)F)nc(SCC(=O)NCc3ccco3)n2)cc1OC | 6% | 0% | 2% | -7% | 4% | 23µM*
CC(C)Oc1ccc(C(=O)Nc2ccc(-c3nc4ccccc4s3)cc2)cc1 | x | x | x | -4% | x | x
CC1=NN(c2ccc(C)cc2)C(=O)/C1=C/c1ccc(-c2cc([N+](=O)[O-])ccc2O)o1 | -7% | -4% | x | 12µM* | 0% | u
O=C(CSc1ncccc1-c1nc2ccccc2[nH]1)N1CCc2ccccc21 | u | 2.8µM* | -38% | 7.6µM* | u | u
SMILES | ELG1 genotox | Rab9 promoter act | SMN2 splice enh | FLuc modulator | NPC1 promoter act | ELG1 DNA repair
CCn1cc(C(=O)N2CCN(c3cccc(C)c3C)CC2)c2cc(OC)c(OC)cc2c1=O | x | x | 3% | -5% | x | x
COc1cc(C2C=C(C(=O)O)Nc3ncnn32)ccc1O (configuration not stated) | x | x | -9% | 1% | x | x
CC(=O)Nc1ccc(NC(=O)COc2cc(O)c3c(c2)OC(C)(C)CC3=O)cc1 | 10% | 2% | x | 21µM* | 11% | 15%
COc1ccc2c(c1)Cc1sc(NC(=O)c3ccc(Cl)cc3)nc1-2 | x | x | -6% | 0% | x | x
Cc1ccc(C(=O)Nc2nnc(S(=O)(=O)N3CCCCCC3)s2)cc1 | 15% | 0% | x | 9.5µM*! | -3% | -2%
CC(C)N(C)C | x | x | -1% | x | x | x
c1ccc(-c2ccc(-c3nc(-c4ccncc4)no3)cc2)cc1 | 1.6µM* | 0.14µM* | u | 0.6µM* | u | u
CC(=O)Nc1ccccc1OCc1cc(=O)n2c(C)csc2n1 | x | x | -10% | -2% | x | x
CN1c2ccsc2/C(=N/Nc2ccc(F)cc2)CS1(=O)=O | u | u | u | 19µM* | u | u
CC1CCN(c2ccc(C(=O)NCCc3ccccc3)cn2)CC1 | 15% | u | u | 24µM* | u | u
Cc1cccc(-n2ncc3c(NCc4ccco4)ncnc32)c1 | u | u | 16µM* | 12µM* | 8% | u
COc1cc(/C=N/Nc2ccccc2[N+](=O)[O-])cc(OC)c1O | u | 1% | 8% | u | 2% | 2%
CCCC12CN3CC(C)(CN(C1)C3c1ccc(OCc3ccccc3)cc1)C2=O (configuration not stated) | x | x | -2% | -6% | x | x
CS(=O)(=O)N(CC(=O)N1CCN(c2cccc(Cl)c2)CC1)C1CCCCC1 | -8% | -6% | -20% | -2% | 0% | -7%
Clc1ccc(-c2cc(CSc3cccc(Cl)c3)on2)cc1 | 10% | -3% | -18% | u | 1% | 17%
CCc1ccc(NC(=O)CSc2nc3cc(C(=O)OC)ccc3c(=O)n2Cc2ccco2)cc1 | 2% | -2% | -11% | -2% | -3% | u
Cc1c(CC(=O)O)c(=O)oc2cc(OCc3ccc(Br)cc3)ccc12 | 13% | 15% | x | 11µM* | 3% | 7%
Cc1ccccc1NC(=O)C1CCC(CNS(=O)(=O)c2ccc3c(c2)C(C)(C)C(=O)N3C)CC1 (configuration not stated) | x | x | x | 5% | x | x
COC(=O)C1=C(C)N(Cc2ccccc2)C(=NCc2cccc(C(F)(F)F)c2)N[C@H]1c1cccc(F)c1 | -9% | 0% | x | 3% | -5% | u
CC(C)(C)C1CCc2c(sc(NC(=O)c3ccncc3)c2C(N)=O)C1 (configuration not stated) | -7% | 17% | 3% | 2.7µM* | 18% | u
COc1cc(-c2cc(C(=O)Nc3cccc(S(=O)(=O)N(C)C)c3)c3ccccc3n2)cc(OC)c1OC | -1% | -7% | x | -1% | 1% | u
Cc1nc(-c2cc(-c3ccc(Cl)cc3)no2)cs1 | u | 0.56µM* | x | 1.2µM* | 1.1µM* | u
Oc1ccc(Nc2ncnc3ccccc23)cc1 | 9% | 4% | x | u | -1% | -6%
